The values below come from PubChem BioAssay (NCATS).

Assay [1] relates to ATS95. The experiment in a line: qHTS profiling for inhibitors of Plasmodium falciparum proliferation (AID 504749). Note: nearly all actives have a fitted effect of over 60% in size. The settings on record: P. falciparum in erythrocytes, SYBR Green DNA, 72 h; series mostly up to 12.8 µM. The gist of the method: (§1)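 P. falciparum-infected erythrocytes (0.3% parasitemia, 2.5% hematocrit final) were exposed to compounds for 72 h at 37 C in 5% CO2, then lysed with SYBR Green buffer overnight at room temperature; parasite DNA fluorescence was normalized to artemisinin and DMSO controls.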
(In general: qHTS replaces the single test concentration by a dilution series.)

Assay [2] deals with CP194. The description is as above. The settings on record: P. falciparum in erythrocytes, SYBR Green DNA, 72 h; series mostly up to 12.8 µM. Summed up:
as §1

Assay [3] deals with CP211. The assay is described as above. To be noted: P. falciparum in erythrocytes, SYBR Green DNA, 72 h; series mostly up to 12.8 µM. The gist of the method: as §1
Assay [4] relates to CP237. The description is as above. To be noted: P. falciparum in erythrocytes, SYBR Green DNA, 72 h; series mostly up to 12.8 µM. Summed up:
as §1

The test system of assay [5] is CP247. The assay is described as above. The settings on record: P. falciparum in erythrocytes, SYBR Green DNA, 72 h; series mostly up to 12.8 µM. The gist of the method:
as §1

In assay [6] the test system is CP252. The assay is described as above. To be noted: P. falciparum in erythrocytes, SYBR Green DNA, 72 h; series mostly up to 12.8 µM. Summed up: as §1
Assay [7] deals with CP256. The assay is described as above. To be noted: P. falciparum in erythrocytes, SYBR Green DNA, 72 h; series mostly up to 12.8 µM. The gist of the method: as §1
The subject of assay [8] is CP266. Described as above. To be noted: P. falciparum in erythrocytes, SYBR Green DNA, 72 h; series mostly up to 12.8 µM. Summed up:
as §1

For assay [9], the system named is CP269. The assay is described as above. To be noted: P. falciparum in erythrocytes, SYBR Green DNA, 72 h; series mostly up to 12.8 µM. Summed up: as §1
Assay [10] concerns CP286. The assay is described as above. To be noted: P. falciparum in erythrocytes, SYBR Green DNA, 72 h; series mostly up to 12.8 µM. Summed up: as §1
For assay [11], the system named is CP297. The description is as above. To be noted: P. falciparum in erythrocytes, SYBR Green DNA, 72 h; series mostly up to 12.8 µM. The gist of the method:
as §1

In assay [12] the test system is CP325. The assay is described as above. To be noted: P. falciparum in erythrocytes, SYBR Green DNA, 72 h; series mostly up to 12.8 µM. The gist of the method:
as §1

The test system of assay [13] is DIV14. Described as above. To be noted: P. falciparum in erythrocytes, SYBR Green DNA, 72 h; series mostly up to 12.8 µM. The gist of the method:
as §1

In assay [14] the test system is Dd2. Described as above. The settings on record: P. falciparum in erythrocytes, SYBR Green DNA, 72 h; series mostly up to 12.8 µM. Summed up:
as §1

The test system of assay [15] is HB3. Described as above. To be noted: P. falciparum in erythrocytes, SYBR Green DNA, 72 h; series mostly up to 12.8 µM. Summed up:
as §1

In assay [16] the test system is P93_24. The description is as above. The settings on record: P. falciparum in erythrocytes, SYBR Green DNA, 72 h; series mostly up to 12.8 µM. The gist of the method:
as §1

In assay [17] the test system is P94_40. The assay is described as above. To be noted: P. falciparum in erythrocytes, SYBR Green DNA, 72 h; series mostly up to 12.8 µM. Summed up: as §1
Assay [18] deals with TAB113. The description is as above. The settings on record: P. falciparum in erythrocytes, SYBR Green DNA, 72 h; series mostly up to 12.8 µM. Summed up:
as §1

Assay [19] can be described thus: S16 Schwann cell PMP22 intronic element beta-lactamase assay (AID 624044; calls by dose curve; note: nearly all actives have a fitted effect of over 15% in size). Summed up: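 Rat S16 Schwann cells with beta-Lac driven by a PMP22 intronic element, compound-treated 24 h at 37 °C. LiveBLAzer FRET B/G read: 460 nm normalized to potassium clavulanate vs DMSO; 535 nm FRET as viability; concentration-effect curves classified.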

Results filed as inconclusive are left out. Values without a mark were called inactive. The source made the active and inactive calls. Unless noted, calls come from the whole dose curve; as a rule, active = well fitted inhibition curve with a large enough effect; inconclusive = small, poorly fitted or top-dose-only effect; inactive = flat fitted curve, though single readings scatter.
Potency is the fitted concentration of half-maximal effect.

On to `CC1CCC(C(C)C)C(=O)C1` (stereo not given), for which the Potency entry in assay [1], in assay [2], in assay [3], in [4], in [5] and in [6] was “inactive” throughout. Further, the Potency result in assay [7], in [8], in [9], in assay [10], in assay [11] and in [12] was “inactive” throughout. Also, the Potency entry in [13], in [14], in assay [15], in [16], in assay [17] and in assay [18] was “inactive” throughout.

For the molecule `COC1CC(O[C@H]2/C(C)=C/CC3CC(C[C@]4(CCC(C)C(C5CCCCC5)O4)O3)OC(=O)[C@H]3C=C(C)/C(=N/O)C4OC/C(=C\C=C\[C@@H]2C)[C@@]43O)OC(C)C1O` (stereo not given in full), the Potency entry in assay [19], in [2], in assay [3], in assay [8], in assay [9] and in [12] was “inactive” each time. In addition, in assay [14], the Potency result was “inactive”.

Consider `CC(=O)OC1CCC2C3CCc4cc(O)ccc4C3CCC12C` (stereo not given), for which the Potency entry in assay [19], in assay [1], in assay [2], in assay [3], in assay [4] and in assay [5] was “inactive” each time. Moreover, the Potency result in assay [6], in assay [7], in assay [8], in assay [9], in [10] and in assay [11] was “inactive” throughout. The Potency result in assay [12], in [13], in assay [14], in assay [15], in assay [16] and in assay [17] was “inactive” throughout. The Potency entry in assay [18] is “inactive”.

Turning to `CC(=O)N[C@H](CC(C)C)C(=O)O`, the Potency result in [19], in assay [1], in [2], in assay [3], in assay [4] and in assay [5] was “inactive” in each case. The Potency entry in assay [6], in assay [7], in [8], in [9], in assay [10] and in assay [11] was “inactive” throughout. In addition, the Potency entry in [12], in assay [13], in assay [14], in assay [15], in [16] and in assay [17] was “inactive” each time. For the same molecule, in [18], the Potency result is “inactive”.

Consider `C[C@]1(c2ccccc2)OC(C(=O)O)=CC1=O`, for which the Potency result in [19], in assay [1], in [2], in [3], in assay [4] and in [5] was “inactive” each time. The Potency result in assay [6], in assay [7], in assay [8], in assay [9], in assay [10] and in [11] was “inactive” each time. In addition, the Potency result in assay [12], in [13], in assay [14], in assay [15], in assay [16] and in assay [17] was “inactive” throughout. For the same molecule, in [18], the Potency result was “inactive”.

On to `CO[C@]12C(COC(N)=O)C3=C(C(=O)C(C)=C(N)C3=O)N1CC1NC12` (stereo not given in full), for which the Potency in [19] is 8910 nM (active); in [1], 1000 nM (active); in assay [3], 19000 nM (active); in assay [5], 1410 nM (active); in assay [6], 794 nM (active); in [7] it was 5010 nM (active). In addition, the Potency is 501 nM (active) in [10]; 398 nM (active) in [14]; 1000 nM (active) in [15]; 1000 nM (active) in assay [16]; 891 nM (active) in [17]; 891 nM (active) in [18]. Besides, the Potency result in [4] was “inactive”.

Regarding `CCOC(=O)C1=CC(OC(CC)CC)C(NC(C)=O)C(N)C1` (stereo not given), the Potency entry in [19], in assay [1], in [2], in assay [3], in assay [4] and in assay [5] was “inactive” throughout. For the same molecule, the Potency result in assay [6], in [7], in [8], in assay [9], in assay [10] and in [12] was “inactive” in each case. In addition, the Potency entry in assay [14], in [15], in assay [16], in assay [17] and in assay [18] was “inactive” throughout.

On to `NC(C(=O)O)[C@@H]1CC(Cl)=NO1` (stereo not given in full), for which the Potency was 1000 nM (active) in assay [1]; 3380 nM (active) in assay [2]; 2690 nM (active) in [3]; 1260 nM (active) in assay [4]; 3160 nM (active) in assay [5]; 2820 nM (active) in assay [6]. For the same molecule, the Potency in assay [7] is 2820 nM (active); in assay [8], 3790 nM (active); in [9], 2690 nM (active); in assay [10] it was 794 nM (active); in assay [11] it was 3380 nM (active); in [12], 2690 nM (active). Moreover, the Potency in [13] was 2390 nM (active); in [14], 708 nM (active); in assay [15], 1780 nM (active); in [16], 1000 nM (active); in assay [17] it was 1120 nM (active); in [18], 1000 nM (active).

Take `CC(=O)OCC(=O)[C@@]12OC3(CCCC3)OC1CC1C3CCC4=CC(=O)C=C[C@@]4(C)[C@]3(F)C(O)C[C@]12C` (stereo not given in full): the Potency result in [19], in assay [2], in assay [3], in assay [7], in assay [8] and in assay [9] was “inactive” throughout. The Potency result in [12] was “inactive”. Further, the Potency in [17] is 12600 nM (active).

For `CC1(C)S[C@H]2C(NC(=O)[C@@H](N)c3ccc(O)cc3)C(=O)N2[C@@H]1C(=O)O` (stereo not given in full), the Potency entry in assay [19], in [1], in assay [2], in assay [3], in assay [4] and in [5] was “inactive” in each case. The Potency result in assay [6], in [7], in [8], in [9], in assay [10] and in assay [11] was “inactive” each time. Besides, the Potency result in [12], in [13], in assay [14], in assay [15], in assay [16] and in assay [17] was “inactive” throughout.

As for `COC1C=CO[C@@]2(C)Oc3c(C)c(O)c4c(O)c(c5c(nc6cc(C)ccn65)c4c3C2=O)NC(=O)/C(C)=C\C=CC(C)C(O)[C@@H](C)C(O)C(C)[C@@H](OC(C)=O)C1C` (stereo not given in full), the Potency result in assay [19] was “inactive”. Moreover, the Potency in [1] was 10000 nM (active); in [2] it was 12000 nM (active); in assay [3] it was 15100 nM (active); in assay [4], 8910 nM (active); in assay [5], 8910 nM (active); in [6], 10000 nM (active). Moreover, the Potency in assay [9] was 10700 nM (active); in assay [11], 4260 nM (active); in [13], 1070 nM (active); in [14] it was 12600 nM (active); in [15], 11200 nM (active); in assay [16] it was 3980 nM (active). The Potency was 5010 nM (active) in assay [17] and 12600 nM (active) in [18].

In the case of `CN(C)CCCOC1C(C(O)CO)OC2OC(C)(C)O[C@@H]21` (stereo not given in full), the Potency entry in assay [19], in assay [1], in [2], in [3], in [4] and in [5] was “inactive” in each case. Also, the Potency entry in assay [6], in assay [7], in assay [8], in assay [9], in assay [10] and in [11] was “inactive” in each case. Further, the Potency entry in assay [12], in assay [13], in [14], in [15], in assay [16] and in [17] was “inactive” throughout. Besides, the Potency result in assay [18] was “inactive”.
